# In PubChem BioAssay:
# Where “and” joins values, the source holds several entries; their conditions need not be identical. Identical values can stand only once. Results filed as inconclusive are left out. Calls of active or inactive are those of the source. Unless noted, cut-off not given; nearly all actives show AC50 up to about 26 µM.
# What was measured:
# [1] = EMT-state selective cytotoxicity in co-culture – imaging, PC-3E GFP, TEM4-18 mCherry, primary screen (AID 1345086;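 active means compounds killing one labelled cell type while sparing the other, by normalised counts and ratio limits, not self-fluorescent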;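 on all read-outs here: cells exposed to compound for 72 h before imaging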;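 on red/green cell ratio (normalised): normalised mesenchymal count divided by normalised epithelial count so high means epithelial killing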); settings: PC-3E GFP / TEM4-18 mCherry co-culture, imaging cell counts, at 1 µM; for red/green cell ratio (normalised): actives lie on both sides, counts scaled to control wells, 1 = unselective
# [2] = viability loss in pontine glioma line – cell-based, SU-DIPG-XVII, MIPE5.0, CellTiter-Glo, qHTS, dose response (AID 1347060); settings: CellTiter-Glo ATP luminescence;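 on AC50: cells exposed to compound for 48 hours before viability readout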
# [3] = viability loss in pontine glioma line – cell-based, SU-DIPG-IV, MIPE4.0, CellTiter-Glo, qHTS, dose response (AID 1347063; cut-off not given, nearly all actives have AC50 up to about 30 µM;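 further: compound exposure lasted 48 hours before the viability readout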); settings: CellTiter-Glo ATP luminescence
# [4] = viability loss in pontine glioma line – cell-based, SU-DIPG-XXV, MIPE5.0, CellTiter-Glo, qHTS, dose response (AID 1347065); settings: CellTiter-Glo ATP luminescence;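 further: cells exposed to compound for 48 hours before ATP readout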
# [5] = viability loss with induced miR-34 in A549 – imaging, A549 dox-inducible miR-34, nuclei and caspase counts, primary screen (AID 1347080;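 active means compounds whose cell count with miR-34 switched on is under 0.7 times the count with it off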); settings: A549 miR-34 inducible, Hoechst nuclei count, 48 h
# [6] = MELAS cybrid and Rieske KO viability enhancers – cell-based, MELAS cybrids, Rieske KO mouse fibroblasts, CellTiter-Glo, primary screen (AID 1508586;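 active means mean z-score across replicates of 1.96 or higher in either the MELAS or the Rieske mutant cell line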;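 further: z relative to plate mean and SD of compound and empty wells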); settings: low glucose
# [7] = P. berghei load reduction in hepatocytes – cell-based, HepG2, luciferase luminescence, HepG2 viability, primary screen (AID 624349; in the data active means parasite load remaining mostly below about 12%, no sharp cut-off; inactive means mostly above about 10%;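 further: 100% = mean of DMSO negative control wells on the same plate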); settings: P. berghei liver stage in HepG2, luciferase luminescence, concentration not given here; parasite load remaining: stronger effect = lower value; viability: measured here: HepG2 viability without parasites
# [8] = viability loss in pontine glioma line – cell-based, SU-DIPG-XIII, MIPE4.0, CellTiter-Glo, qHTS, dose response (AID 1347061; cut-off not given, nearly all actives have AC50 up to about 37 µM;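 further: cells exposed to compound for 48 hours before readout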); settings: CellTiter-Glo ATP luminescence
# [9] = viability loss in pontine glioma line – cell-based, JHH-DIPG-1, MIPE4.0, CellTiter-Glo, qHTS, dose response (AID 1347062; cut-off not given, nearly all actives have AC50 up to about 27 µM); settings: JHH-DIPG-1 viability, CellTiter-Glo ATP luminescence
# [10] = growth inhibition of DIPG cells – cell-based, MIPE4.0 library, CellTiter-Glo luminescence, qHTS (AID 1347066; cut-off not given, nearly all actives have AC50 up to about 30 µM;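 further: cells exposed to compound for 48 hours before readout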); settings: SU-DIPG-VI viability, CellTiter-Glo ATP luminescence
# [11] = JHH-DIPG-1 glioma cell viability, MIPE5.0 library, CellTiter-Glo luminescence, qHTS (AID 1347067); settings: JHH-DIPG-1 glioma viability, CellTiter-Glo ATP luminescence;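 further: cells exposed to compound for 48 hours before readout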
# [12] = growth inhibition of DIPG cells – cell-based, MIPE5.0 library, qHTS (AID 1347068; cut-off not given, nearly all actives have IC50 up to about 30 µM); settings: SU-DIPG-XXV viability
# [13] = viability loss in pontine glioma line – cell-based, SU-DIPG-XIII, MIPE5.0, CellTiter-Glo, qHTS, dose response (AID 1347064; cut-off not given, nearly all actives have AC50 up to about 23 µM;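 on AC50: cells exposed to compound for 48 hours before the viability read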); settings: CellTiter-Glo ATP luminescence
# [14] = molecular target: Mitogen-activated protein kinase 7 (Homo sapiens) (UniProt Q13164); assay: Gal4-ERK5 driven luciferase induction – cell-based, HTS, primary screen (AID 1508626;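 active means luciferase signal above three times the same-plate solvent-only control wells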;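 further: luciferase driven by Gal4-ERK5 fusion binding five Gal4 sites before minimal TATA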); settings: HeLa Gal4-ERK5 transactivation, 18 h, at 5 µM, stronger effect = higher value
# Mitogen-activated protein kinase 7 (Homo sapiens), sequence (Q13164 whole entry, looked up, the tested form may be a part): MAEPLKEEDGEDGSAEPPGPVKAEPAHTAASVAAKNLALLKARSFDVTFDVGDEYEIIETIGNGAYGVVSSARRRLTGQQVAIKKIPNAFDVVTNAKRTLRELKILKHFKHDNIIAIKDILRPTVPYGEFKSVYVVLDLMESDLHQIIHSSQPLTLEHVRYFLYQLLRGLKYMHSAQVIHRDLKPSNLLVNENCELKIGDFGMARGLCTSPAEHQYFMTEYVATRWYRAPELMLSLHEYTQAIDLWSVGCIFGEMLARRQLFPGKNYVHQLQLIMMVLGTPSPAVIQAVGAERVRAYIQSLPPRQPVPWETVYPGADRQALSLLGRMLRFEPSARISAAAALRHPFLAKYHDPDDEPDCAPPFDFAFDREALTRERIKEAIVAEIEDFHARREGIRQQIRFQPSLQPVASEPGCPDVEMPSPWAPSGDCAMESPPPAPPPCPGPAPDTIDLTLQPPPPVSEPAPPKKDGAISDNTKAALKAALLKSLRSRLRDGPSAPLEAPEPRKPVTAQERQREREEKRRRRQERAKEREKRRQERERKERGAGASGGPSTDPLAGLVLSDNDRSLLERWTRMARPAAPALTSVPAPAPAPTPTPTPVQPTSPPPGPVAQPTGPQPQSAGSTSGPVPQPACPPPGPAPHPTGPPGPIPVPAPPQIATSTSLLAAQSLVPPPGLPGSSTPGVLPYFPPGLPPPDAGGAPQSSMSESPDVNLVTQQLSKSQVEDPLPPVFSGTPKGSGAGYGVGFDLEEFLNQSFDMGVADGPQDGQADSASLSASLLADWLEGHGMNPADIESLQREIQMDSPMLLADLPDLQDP
# [15] = molecular target: NAD(+) hydrolase SARM1 (Homo sapiens) (UniProt Q6SZW1); assay: blocking NAD cleavage by SARM1 SAM-TIR – cell lysate, NAD-Glo luminescence (AID 1508614;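 active means compound whose remaining NAD level is above about 45 nM, limit read from the data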); settings: SAM-TIR HEK293T lysate NADase, at 1 µM, stronger effect = higher value
# NAD(+) hydrolase SARM1 (Homo sapiens), sequence (Q6SZW1 whole entry, looked up): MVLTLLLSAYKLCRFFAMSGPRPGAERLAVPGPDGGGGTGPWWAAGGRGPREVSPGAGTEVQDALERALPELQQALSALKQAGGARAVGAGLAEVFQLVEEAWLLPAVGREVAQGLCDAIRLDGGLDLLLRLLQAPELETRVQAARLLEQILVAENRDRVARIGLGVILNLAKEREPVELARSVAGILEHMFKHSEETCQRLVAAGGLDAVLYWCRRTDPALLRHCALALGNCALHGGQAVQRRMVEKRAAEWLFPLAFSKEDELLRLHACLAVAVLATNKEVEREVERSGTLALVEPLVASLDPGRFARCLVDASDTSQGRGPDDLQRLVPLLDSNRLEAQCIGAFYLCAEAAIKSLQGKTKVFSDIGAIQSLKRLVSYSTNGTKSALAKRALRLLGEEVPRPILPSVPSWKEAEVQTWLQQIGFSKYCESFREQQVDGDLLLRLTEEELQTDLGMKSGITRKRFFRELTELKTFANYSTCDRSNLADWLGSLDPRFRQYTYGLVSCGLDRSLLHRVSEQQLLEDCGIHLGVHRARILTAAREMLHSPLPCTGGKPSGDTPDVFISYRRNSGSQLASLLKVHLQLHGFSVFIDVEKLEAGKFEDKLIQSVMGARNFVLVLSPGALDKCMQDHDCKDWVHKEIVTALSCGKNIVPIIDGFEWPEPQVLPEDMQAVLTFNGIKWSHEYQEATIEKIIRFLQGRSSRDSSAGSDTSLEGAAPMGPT
# [16] = galactose survival enhancers in mitochondrial complex I cybrids – cell-based, galactose medium, ATP luminescence, primary screen (AID 1645843;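 active means z-score of at least 1.8 in each of two replicates, scored against plate mean and spread of sample wells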;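 further: positive z means more ATP and so rescue of galactose-driven cybrid death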); settings: complex I mutant cybrid cells, 72 h, stronger effect = higher value
# [17] = measured here: epithelial PC-3E GFP cell survival
# [18] = measured here: mesenchymal TEM4-18 mCherry cell survival
# [19] = stronger effect = lower value, cell number ratio, induced over uninduced
# [20] = measured here: relative caspase fold change +Dox/-Dox
# [21] = measured here: total cells with miR-34 induction, stronger effect = lower value
# [22] = measured here: total cells without miR-34 induction
# [23] = MELAS cybrid survival, CellTiter-Glo 48 h, stronger effect = higher value
# [24] = Rieske KO mouse fibroblast survival, CellTiter-Glo 72 h
smiles,measurement,setting,value
OC(c1cc(C(F)(F)F)nc2c(C(F)(F)F)cccc12)C1CCCCN1 (stereo not drawn),red/green cell ratio (normalised),[1],0.94 (inactive)
same,normalised cell number,[1]; [17],1.16
same,normalised cell number,[1]; [18],1.1
same,AC50,[2],20.9 µM (active)
same,AC50,[3],26.4 µM (active)
same,AC50,[4],20.9 µM (active)
same,fold change,[5]; [19],0.709 (inactive) and 0.928 (inactive)
same,fold change,[5]; [20],1.51 and 4.5
same,cell count,[5]; [21],3010 and 11200
same,cell count,[5]; [22],4250 and 12100
same,z-score,[6]; [23],-2.19 (inactive)
same,z-score,[6]; [24],-3.08
CC(NCCc1ccc(O)cc1)C(O)c1ccc(O)cc1 (stereo not drawn),parasite load remaining,[7],92.5% (inactive) and 43.7% (inactive)
same,viability,[7],69.7% and 91.3%
same,red/green cell ratio (normalised),[1],1.16 (inactive)
same,normalised cell number,[1]; [17],0.9
same,normalised cell number,[1]; [18],1.05
same,outcome,[2],inactive
same,outcome,[8],inactive
same,outcome,[9],inactive
same,outcome,[3],inactive
same,outcome,[4],inactive
same,outcome,[10],inactive
same,outcome,[11],inactive
same,outcome,[12],inactive
same,fold change,[5]; [19],0.955 (inactive)
same,fold change,[5]; [20],3.65
same,cell count,[5]; [21],12000
same,cell count,[5]; [22],12600
CCC(=O)Oc1ccc2c(c1)CCC1C2CC[C@@]2(C)C1CC[C@@H]2OC(=O)CC (stereo partly drawn),red/green cell ratio (normalised),[1],1.36 (inactive)
same,normalised cell number,[1]; [17],0.8
same,normalised cell number,[1]; [18],1.09
same,fold change,[5]; [19],0.968 (inactive)
same,fold change,[5]; [20],0.855
same,cell count,[5]; [21],8160
same,cell count,[5]; [22],8430
O=c1ccn([C@@H]2O[C@H](CO)[C@@H](O)[C@H]2O)c(=O)[nH]1,red/green cell ratio (normalised),[1],0.9 (inactive)
same,normalised cell number,[1]; [17],1
same,normalised cell number,[1]; [18],0.9
same,outcome,[2],inactive
same,outcome,[9],inactive
same,outcome,[3],inactive
same,outcome,[13],inactive
same,outcome,[4],inactive
same,outcome,[10],inactive
same,outcome,[12],inactive
CC(C)=CCC/C(C)=C/CC/C(C)=C/CC/C(C)=C/CC/C(C)=C/CC/C(C)=C/CC/C(C)=C/CC/C(C)=C/CC/C(C)=C/CO,red/green cell ratio (normalised),[1],1.11 (inactive)
same,normalised cell number,[1]; [17],0.97
same,normalised cell number,[1]; [18],1.07
same,outcome,[9],inactive
same,outcome,[3],inactive
same,outcome,[10],inactive
same,luciferase signal,[14],20 AU (inactive)
C[C@]12CCC3c4ccc(O)cc4CCC3C1CCC2=O (stereo partly drawn),parasite load remaining,[7],83.7% (inactive) and 77.8% (inactive)
same,viability,[7],75.2% and 91.3%
same,red/green cell ratio (normalised),[1],0.96 (inactive)
same,normalised cell number,[1]; [17],1.03
same,normalised cell number,[1]; [18],0.99
same,outcome,[2],inactive
same,outcome,[8],inactive
same,outcome,[3],inactive
same,outcome,[4],inactive
same,outcome,[10],inactive
same,outcome,[11],inactive
same,outcome,[12],inactive
same,fold change,[5]; [19],1.01 (inactive)
same,fold change,[5]; [20],1.48
same,cell count,[5]; [21],10400
same,cell count,[5]; [22],10300
COC1=C(OC)C(=O)C(C/C=C(\C)CC/C=C(\C)CC/C=C(\C)CC/C=C(/C)CC/C=C(\C)CC/C=C(\C)CC/C=C(\C)CC/C=C(\C)CC/C=C(\C)CCC=C(C)C)=C(C)C1=O,red/green cell ratio (normalised),[1],1.1 (inactive)
same,normalised cell number,[1]; [17],0.97
same,normalised cell number,[1]; [18],1.06
same,outcome,[13],inactive
same,outcome,[4],inactive
same,outcome,[11],inactive
same,outcome,[12],inactive
same,luciferase signal,[14],80 AU (inactive)
COc1ccc(C2Sc3ccccc3N(CCN(C)C)C(=O)C2OC(C)=O)cc1 (stereo not drawn),parasite load remaining,[7],163% (inactive) and 58.1% (inactive)
same,viability,[7],88.6% and 96.1%
same,red/green cell ratio (normalised),[1],1.25 (inactive)
same,normalised cell number,[1]; [17],0.98
same,normalised cell number,[1]; [18],1.22
same,outcome,[9],inactive
same,outcome,[3],inactive
same,outcome,[10],inactive
same,fold change,[5]; [19],0.937 (inactive) and 0.887 (inactive)
same,fold change,[5]; [20],0.646 and 4.46
same,cell count,[5]; [21],7800 and 11500
same,cell count,[5]; [22],8320 and 13000
same,z-score,[6]; [23],-0.332 (inactive)
same,z-score,[6]; [24],-0.2
CC(=O)OC1CC2CCC1(C)C2(C)C (stereo not drawn),red/green cell ratio (normalised),[1],1.03 (inactive)
same,normalised cell number,[1]; [17],0.91
same,normalised cell number,[1]; [18],0.94
same,fold change,[5]; [19],0.913 (inactive)
same,fold change,[5]; [20],0.766
same,cell count,[5]; [21],8690
same,cell count,[5]; [22],9520
C=CC[C@@H]1/C=C(\C)C[C@H](C)C[C@H](OC)[C@H]2O[C@@](O)(C(=O)C(=O)N3CCCC[C@H]3C(=O)O[C@H](/C(C)=C/[C@@H]3CC[C@@H](O)[C@H](OC)C3)[C@H](C)[C@@H](O)CC1=O)[C@H](C)C[C@@H]2OC,parasite load remaining,[7],58.3% (inactive)
same,viability,[7],97.1%
same,red/green cell ratio (normalised),[1],1.19 (inactive)
same,normalised cell number,[1]; [17],0.77
same,normalised cell number,[1]; [18],0.91
same,AC50,[8],23.5 µM (active)
same,AC50,[3],1.18 µM (active)
same,AC50,[4],20.9 µM (active)
same,fold change,[5]; [19],1.03 (inactive) and 0.874 (inactive)
same,fold change,[5]; [20],1.61 and 2.51
same,cell count,[5]; [21],4360 and 8620
same,cell count,[5]; [22],4240 and 9860
same,remaining NAD,[15],10 nM (inactive)
same,luciferase signal,[14],68 AU (inactive)
CN[C@@H]1[C@H](O[C@H]2[C@H](O[C@@H]3[C@@H](O)[C@H](O)[C@@H](N=C(N)N)[C@H](O)[C@H]3N=C(N)N)O[C@@H](C)[C@]2(O)C=O)O[C@@H](CO)[C@H](O)[C@H]1O,parasite load remaining,[7],51.2% (inactive) and 45.6% (inactive) and 35.8% (inactive)
same,viability,[7],118% and 97.5% and 75%
same,red/green cell ratio (normalised),[1],0.77 (inactive)
same,normalised cell number,[1]; [17],1.28
same,normalised cell number,[1]; [18],0.98
same,outcome,[2],inactive
same,outcome,[13],inactive
same,outcome,[4],inactive
same,outcome,[11],inactive
same,outcome,[12],inactive
same,fold change,[5]; [19],0.935 (inactive) and 0.903 (inactive)
same,fold change,[5]; [20],0.998 and 1.43
same,cell count,[5]; [21],7810 and 9380
same,cell count,[5]; [22],8360 and 10400
same,z-score,[6]; [23],-0.628 (inactive) and -0.564 (inactive)
same,z-score,[6]; [24],-0.384 and -1.54
same,z-score,[16],-0.095 (inactive)
C[C@H]1COC2=C1C(=O)C(=O)c1c2ccc2c1CCCC2(C)C,red/green cell ratio (normalised),[1],0.82 (inactive)
same,normalised cell number,[1]; [17],0.98
same,normalised cell number,[1]; [18],0.8
same,AC50,[2],20.9 µM (active)
same,outcome,[8],inactive
same,AC50,[3],13.2 µM (active)
same,AC50,[13],18.6 µM (active)
same,AC50,[4],20.9 µM (active)
same,outcome,[10],inactive
same,AC50,[11],20.9 µM (active)
same,outcome,[12],inactive
same,luciferase signal,[14],80 AU (inactive)
CC(C)(CO)C(O)C(=O)NCCC(=O)NCCSSCCNC(=O)CCNC(=O)C(O)C(C)(C)CO (stereo not drawn),red/green cell ratio (normalised),[1],0.97 (inactive)
same,normalised cell number,[1]; [17],0.82
same,normalised cell number,[1]; [18],0.8
same,fold change,[5]; [19],0.968 (inactive)
same,fold change,[5]; [20],0.786
same,cell count,[5]; [21],8560
same,cell count,[5]; [22],8840
